For part of these data: Measured potencies and affinities stand elsewhere.
Key:
Design in all cases: scale not given: direction of the effect not stated beside the values
[1] = biological target: Protein translocase subunit SecA (Escherichia coli (strain K12)) (UniProt P10408); test: Assay to Identify E. coli SecA ATPase Inhibitors; format: functional; settings: 30 µM
[2] = biological target: T1, Ubiquitin-activating enzyme e1, putative (Leishmania donovani (strain BPK282A1)) (UniProt E9BSI1); test: Leishmania donovani Ubiquitin Activating Enzyme (LdE1); format: functional; settings: 30 µM
T1 sequence (whole entry): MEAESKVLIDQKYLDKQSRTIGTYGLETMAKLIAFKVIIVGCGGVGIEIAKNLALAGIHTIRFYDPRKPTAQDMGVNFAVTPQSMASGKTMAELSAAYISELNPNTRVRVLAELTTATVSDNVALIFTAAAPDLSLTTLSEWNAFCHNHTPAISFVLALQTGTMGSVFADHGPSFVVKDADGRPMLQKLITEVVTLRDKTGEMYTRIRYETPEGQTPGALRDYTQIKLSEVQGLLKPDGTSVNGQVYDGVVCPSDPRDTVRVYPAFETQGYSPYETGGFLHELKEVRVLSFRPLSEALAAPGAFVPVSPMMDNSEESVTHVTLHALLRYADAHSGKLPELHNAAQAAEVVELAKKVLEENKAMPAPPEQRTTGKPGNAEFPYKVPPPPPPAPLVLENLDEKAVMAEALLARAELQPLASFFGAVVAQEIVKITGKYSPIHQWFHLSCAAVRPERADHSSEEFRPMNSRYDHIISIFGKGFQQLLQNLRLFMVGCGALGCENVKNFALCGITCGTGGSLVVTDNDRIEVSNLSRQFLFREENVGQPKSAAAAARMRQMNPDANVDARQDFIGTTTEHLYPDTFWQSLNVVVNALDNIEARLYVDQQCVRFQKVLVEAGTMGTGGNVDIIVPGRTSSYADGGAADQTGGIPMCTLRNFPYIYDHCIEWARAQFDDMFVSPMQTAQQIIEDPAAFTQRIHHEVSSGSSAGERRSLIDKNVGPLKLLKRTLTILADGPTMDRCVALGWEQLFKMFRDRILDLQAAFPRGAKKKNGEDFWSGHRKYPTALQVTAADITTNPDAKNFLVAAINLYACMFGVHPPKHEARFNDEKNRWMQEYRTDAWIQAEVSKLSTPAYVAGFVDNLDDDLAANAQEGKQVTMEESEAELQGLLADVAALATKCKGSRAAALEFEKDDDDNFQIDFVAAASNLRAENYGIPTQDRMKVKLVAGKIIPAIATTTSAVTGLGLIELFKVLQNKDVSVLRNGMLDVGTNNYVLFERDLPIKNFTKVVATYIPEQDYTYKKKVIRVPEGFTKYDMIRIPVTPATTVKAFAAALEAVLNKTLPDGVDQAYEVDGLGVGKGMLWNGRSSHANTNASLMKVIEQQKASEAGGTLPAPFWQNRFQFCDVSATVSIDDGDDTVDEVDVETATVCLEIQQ

[3] = biological target: AMP-activated protein kinase, AMPK (Homo sapiens) (UniProt P54646+O43741+P54619+Q9UGJ0+Q9Y478+Q13131+Q9UGI9); test: AMP-dependent Kinase enzyme assay. An in vitro enzyme assay that detects ADP turnover that is directly proportional to AMPK activity. This uses naive AMPK that is activated during the assay with MK-8722; format: functional; settings: 30 µM
[4] = biological target: Sialic acid-binding Ig-like lectin 9 (Homo sapiens) (UniProt Q9Y336); test: Hs-Siglec9 ALPHAscreen SOP 20170721; settings: 10 µM
Chain of Sialic acid-binding Ig-like lectin 9 (Homo sapiens) (Q9Y336 whole entry): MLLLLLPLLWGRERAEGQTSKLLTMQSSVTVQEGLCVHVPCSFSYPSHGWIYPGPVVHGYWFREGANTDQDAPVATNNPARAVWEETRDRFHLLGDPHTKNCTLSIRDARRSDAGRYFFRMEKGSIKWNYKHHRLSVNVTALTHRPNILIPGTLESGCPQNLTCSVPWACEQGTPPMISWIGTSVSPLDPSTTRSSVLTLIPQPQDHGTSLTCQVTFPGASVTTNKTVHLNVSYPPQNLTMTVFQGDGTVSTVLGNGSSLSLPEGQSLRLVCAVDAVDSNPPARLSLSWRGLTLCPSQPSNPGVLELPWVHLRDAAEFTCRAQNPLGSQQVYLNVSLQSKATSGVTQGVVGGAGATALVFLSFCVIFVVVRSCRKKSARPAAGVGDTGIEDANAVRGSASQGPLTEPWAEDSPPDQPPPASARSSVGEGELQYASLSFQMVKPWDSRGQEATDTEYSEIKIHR

Trypanosoma cruzi = test: Trypanosoma cruzi phosphomannomutase and mannose-1-phosphate guanylyltransferase assay; format: functional; settings: 10 µM
[5] = biological target: T2, Arginase-2, mitochondrial (Homo sapiens) (UniProt P78540); test: in vitro enzyme assay to detect the production of urea directly proportional to the activity of Arginase II; format: functional; settings: 33.3 µM; further: in the data most compounds retested in dose-response had high values
T2 sequence (whole entry): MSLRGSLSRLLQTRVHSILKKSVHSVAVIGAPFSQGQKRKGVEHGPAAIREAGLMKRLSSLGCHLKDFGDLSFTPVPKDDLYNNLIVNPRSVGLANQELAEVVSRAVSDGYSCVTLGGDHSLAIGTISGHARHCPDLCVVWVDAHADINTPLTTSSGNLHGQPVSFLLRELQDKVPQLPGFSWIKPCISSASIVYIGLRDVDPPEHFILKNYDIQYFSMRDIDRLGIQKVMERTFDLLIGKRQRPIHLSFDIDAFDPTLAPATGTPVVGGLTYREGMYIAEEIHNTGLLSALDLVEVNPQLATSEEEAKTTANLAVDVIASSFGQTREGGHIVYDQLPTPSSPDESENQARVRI

[6] = biological target: T3, Proteasome subunit beta (Trypanosoma cruzi) (UniProt O96673); test: Trypanosoma cruzi proteasome chymotrypsin-like activity (TcProtChymo) assay.; further: in the data most compounds retested in dose-response had high values; format: functional; settings: 9.37 µM
T3 sequence (whole entry): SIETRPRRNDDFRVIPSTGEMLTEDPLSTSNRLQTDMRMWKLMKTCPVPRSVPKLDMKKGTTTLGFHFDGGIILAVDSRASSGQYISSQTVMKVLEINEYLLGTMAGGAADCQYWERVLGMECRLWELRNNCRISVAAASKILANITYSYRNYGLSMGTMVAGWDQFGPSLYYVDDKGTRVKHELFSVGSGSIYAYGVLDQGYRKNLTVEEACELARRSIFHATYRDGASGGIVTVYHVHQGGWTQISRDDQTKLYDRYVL

Homo sapiens = species on record: Homo sapiens; test: To identify inhibition of the IFN signalling (Jak-Stat) pathway via expression of an eGFP reporter gene under the control of an IFN-stimulated response element (ISRE) containing MxA promoter.; format: functional; settings: 30 µM
[7] = biological target: T4, Tyrosyl-tRNA synthetase, putative (Trypanosoma cruzi (strain CL Brener)) (UniProt Q4DSP6); test: Trypanosoma cruzi tyrosyl tRNA synthetase (TcYRS) _High Tyrosine SOP; format: functional; settings: 30 µM; further: in the data most compounds retested in dose-response had high values
T4 sequence (whole entry): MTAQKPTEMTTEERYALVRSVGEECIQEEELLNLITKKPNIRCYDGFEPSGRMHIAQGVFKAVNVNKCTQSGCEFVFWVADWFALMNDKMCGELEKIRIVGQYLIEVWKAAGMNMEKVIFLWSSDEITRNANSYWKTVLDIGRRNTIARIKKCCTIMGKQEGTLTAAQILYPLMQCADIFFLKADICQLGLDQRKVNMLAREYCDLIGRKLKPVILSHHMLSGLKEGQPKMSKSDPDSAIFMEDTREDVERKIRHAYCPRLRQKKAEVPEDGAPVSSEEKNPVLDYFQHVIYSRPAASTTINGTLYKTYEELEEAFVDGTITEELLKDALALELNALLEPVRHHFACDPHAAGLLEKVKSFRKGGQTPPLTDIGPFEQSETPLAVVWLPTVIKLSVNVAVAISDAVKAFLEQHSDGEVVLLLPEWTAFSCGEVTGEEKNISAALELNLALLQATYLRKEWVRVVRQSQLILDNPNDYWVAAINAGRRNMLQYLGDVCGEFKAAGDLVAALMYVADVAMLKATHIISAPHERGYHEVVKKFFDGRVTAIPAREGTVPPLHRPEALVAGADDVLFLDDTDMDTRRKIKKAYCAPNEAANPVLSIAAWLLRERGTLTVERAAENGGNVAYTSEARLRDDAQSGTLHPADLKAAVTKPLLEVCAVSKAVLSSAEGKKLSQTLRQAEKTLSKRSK

[8] = biological target: T4, Tyrosyl-tRNA synthetase, putative (Trypanosoma cruzi (strain CL Brener)); test: Trypanosoma cruzi tyrosyl tRNA synthetase (TcYRS) SOP; format: functional; settings: 30 µM
[9] = biological target: Chromo domain-containing protein 1 (Saccharomyces cerevisiae (strain ATCC 204508 / S288c) (Baker's yeast)) (UniProt P32657); test: ScCHD-1 Enzyme Inhibition Assay; format: functional; settings: 30 µM; further: in the data most compounds retested in dose-response had high values
Chain of Chromo domain-containing protein 1 (Saccharomyces cerevisiae (strain ATCC 204508 / S288c) (Baker's yeast)) (P32657 whole entry, the tested form may be a part): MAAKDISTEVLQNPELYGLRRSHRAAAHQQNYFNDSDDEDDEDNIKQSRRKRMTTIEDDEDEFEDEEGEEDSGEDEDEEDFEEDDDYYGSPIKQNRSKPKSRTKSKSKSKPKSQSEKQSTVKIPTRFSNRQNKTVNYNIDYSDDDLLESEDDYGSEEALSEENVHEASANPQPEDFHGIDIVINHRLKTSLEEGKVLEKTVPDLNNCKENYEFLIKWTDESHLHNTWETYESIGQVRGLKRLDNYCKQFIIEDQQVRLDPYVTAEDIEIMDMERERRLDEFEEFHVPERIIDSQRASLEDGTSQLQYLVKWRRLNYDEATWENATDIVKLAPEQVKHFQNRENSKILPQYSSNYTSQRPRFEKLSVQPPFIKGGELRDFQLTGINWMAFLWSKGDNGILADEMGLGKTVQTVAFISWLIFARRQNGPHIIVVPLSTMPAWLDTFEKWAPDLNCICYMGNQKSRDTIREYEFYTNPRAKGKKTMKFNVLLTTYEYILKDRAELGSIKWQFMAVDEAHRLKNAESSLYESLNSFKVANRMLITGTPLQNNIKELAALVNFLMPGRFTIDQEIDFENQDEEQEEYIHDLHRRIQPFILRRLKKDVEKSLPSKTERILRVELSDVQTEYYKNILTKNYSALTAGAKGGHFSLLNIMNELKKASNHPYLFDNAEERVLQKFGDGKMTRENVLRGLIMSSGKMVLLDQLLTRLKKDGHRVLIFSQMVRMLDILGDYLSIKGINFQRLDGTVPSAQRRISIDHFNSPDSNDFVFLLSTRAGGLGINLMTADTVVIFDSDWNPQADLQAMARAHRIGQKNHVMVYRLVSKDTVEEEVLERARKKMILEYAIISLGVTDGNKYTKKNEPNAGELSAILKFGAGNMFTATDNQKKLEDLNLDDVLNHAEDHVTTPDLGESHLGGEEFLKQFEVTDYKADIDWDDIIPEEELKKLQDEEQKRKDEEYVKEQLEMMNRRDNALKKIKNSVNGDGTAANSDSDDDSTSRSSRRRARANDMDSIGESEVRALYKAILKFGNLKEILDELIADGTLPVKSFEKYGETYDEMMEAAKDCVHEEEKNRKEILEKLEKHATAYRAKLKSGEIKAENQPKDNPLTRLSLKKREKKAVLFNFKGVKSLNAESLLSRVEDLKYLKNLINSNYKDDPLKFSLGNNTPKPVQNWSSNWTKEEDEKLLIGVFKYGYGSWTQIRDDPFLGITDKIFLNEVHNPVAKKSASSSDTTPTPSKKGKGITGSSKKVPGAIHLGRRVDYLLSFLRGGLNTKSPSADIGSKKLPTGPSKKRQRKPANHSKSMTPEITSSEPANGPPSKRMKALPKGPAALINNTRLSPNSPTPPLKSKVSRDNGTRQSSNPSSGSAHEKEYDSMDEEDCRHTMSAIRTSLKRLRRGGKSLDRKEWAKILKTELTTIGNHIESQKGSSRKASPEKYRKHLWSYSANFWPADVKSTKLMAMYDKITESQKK

Chain of Protein translocase subunit SecA (Escherichia coli (strain K12)) (P10408 whole entry): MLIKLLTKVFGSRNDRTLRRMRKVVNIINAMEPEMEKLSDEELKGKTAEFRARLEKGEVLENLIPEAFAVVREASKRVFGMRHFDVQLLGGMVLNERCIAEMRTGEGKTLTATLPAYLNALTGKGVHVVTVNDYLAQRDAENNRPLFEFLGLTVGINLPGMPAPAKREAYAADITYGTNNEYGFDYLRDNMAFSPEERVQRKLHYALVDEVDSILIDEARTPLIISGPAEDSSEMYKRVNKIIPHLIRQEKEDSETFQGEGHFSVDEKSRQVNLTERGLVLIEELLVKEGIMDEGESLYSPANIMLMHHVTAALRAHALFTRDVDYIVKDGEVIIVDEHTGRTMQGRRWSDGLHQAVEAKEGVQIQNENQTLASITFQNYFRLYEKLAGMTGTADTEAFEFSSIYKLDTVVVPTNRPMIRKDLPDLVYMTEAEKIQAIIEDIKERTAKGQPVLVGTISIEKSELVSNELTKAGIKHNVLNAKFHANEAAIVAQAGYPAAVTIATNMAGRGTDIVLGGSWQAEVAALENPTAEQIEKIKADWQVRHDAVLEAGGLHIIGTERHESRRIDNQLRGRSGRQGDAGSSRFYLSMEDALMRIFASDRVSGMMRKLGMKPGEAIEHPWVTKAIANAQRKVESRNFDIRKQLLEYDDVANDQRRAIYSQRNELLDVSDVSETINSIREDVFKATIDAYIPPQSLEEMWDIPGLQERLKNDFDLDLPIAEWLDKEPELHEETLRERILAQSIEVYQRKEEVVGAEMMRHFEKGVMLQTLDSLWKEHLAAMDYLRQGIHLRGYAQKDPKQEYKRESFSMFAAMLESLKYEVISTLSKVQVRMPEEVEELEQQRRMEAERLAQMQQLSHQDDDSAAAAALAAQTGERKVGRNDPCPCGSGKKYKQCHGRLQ

Row | Structure (SMILES) | Percent Effect [1] [%] | Percent Effect [2] [%] | Percent Effect [3] [%] | Percent Effect [4] [%] | Percent Effect (Trypanosoma cruzi) [%] | Percent Effect [5] [%] | Percent Effect [6] [%] | Percent Effect (Homo sapiens) [%] | Percent Effect [7] [%] | Percent Effect [8] [%] | Percent Effect [9] [%]
1 | Cc1nnc2n1CCN(C(=O)COCCOc1ccccc1)C2 | -3.64 | -21.5 | 10 | 1.03 | -1.33 | 4.95 | 7.89 | 3.44 | 5.21 | 12.7 | -1.76
2 | COc1ccccc1S(=O)(=O)N1CCC(Oc2cccnn2)CC1 | -5.78 | -5.48 | -9.71 | -3.66 | -4.11 | -0.909 | 3.9 | 16.2 | -1.07 | -2.5 | -1.62
3 | O=C(Nc1cccc(CN2CCOC2=O)c1)N1CCSCC1 | -1.53 | 12.5 | -15.6 | 9.65 | 2.04 | 3.09 | 23.3 | -2.05 | 8.42 | 15.4 | 83.9
4 | O=C(N1CCCC1)N1CCN(CC2CC2)c2ncccc2C1 | -3.07 | 5.33 | 8.78 | -0.324 | -6.69 | 7.69 | 21.8 | 10.6 | 4.25 | 1.28 | -4.2
5 | Cc1ccc(S(=O)(=O)NCCNC(=O)c2ccoc2)cc1F | -4.47 | 13.3 | 4.57 | 12.1 | 5.75 | 5.21 | 15.5 | 16.4 | 3.83 | 13.6 | 86.1
6 | Cc1ccccc1C1(C(=O)NCCN2CCCC2)CCOCC1 | -0.0334 | 10.8 | -6.54 | -0.683 | -0.283 | -8.42 | 16.2 | 20.7 | 9.36 | 18.5 | -8.78
7 | O=C(NCC1CC1)C1=NOC2(CCN(Cc3ccc4c(c3)OCO4)C2)C1 (stereo unspecified) | -4.9 | 8 | 8.35 | 5 | -2.51 | -50.4 | 11.1 | 0.899 | 0 | -17.5 | -6.02
8 | O=S(=O)(C1CC1)N1CCC2(COCc3cnc(N4CCOCC4)nc32)C1 (stereo unspecified) | 1.84 | 14.7 | 1.88 | -4.21 | -2.55 | -6.16 | 9.61 | 13.3 | 1.06 | 5.13 | -7.85
9 | O=C1N(c2ccc(F)cc2)Cc2nc(=O)n(Cc3cccc(Cl)c3)n21 | 0.397 | -4 | 8.75 | 4.81 | -5.11 | -3.35 | 5.36 | -6.59 | -5.29 | -2.56 | -4.31
10 | N#Cc1cccc(CS(=O)(=O)NCCC(O)c2ccccc2)c1 (stereo unspecified) | 13 | 5.33 | -6.17 | 7.18 | 4.77 | 15.1 | 16.2 | 3.01 | 4.92 | 16.1 | -6.38
11 | Cc1ccc(CNC(=O)N2CCCCC2CCNS(C)(=O)=O)cc1 (stereo unspecified) | -1.58 | 2.7 | 2.59 | -1.08 | -1.74 | -15.2 | 12.6 | 23.6 | 2.65 | 2.44 | -4.89
12 | CCC(NC(=O)C1CCN(S(C)(=O)=O)CC1)c1ccc(OC)c(OC)c1 (stereo unspecified) | -2.12 | -2.6 | 3.25 | -1.28 | -1.48 | -5.52 | 11.2 | -4.52 | 3.23 | 1.24 | 3.51
13 | COC(=O)c1cccc(C(=O)N2CCN(c3cccc(C)c3C)CC2)n1 | -0.0243 | 20.8 | -2.32 | 0.218 | 2.66 | 0.645 | 10.3 | 87 | 2.12 | 11.5 | -9.48
14 | Cc1cc(C)c(CNC(=O)NCC2CCCN2C)c(=O)[nH]1 (stereo unspecified) | -7.62 | 2.63 | -1.76 | 2.1 | -4.89 | -2.68 | 4.84 | 25.4 | -4.41 | -2.44 | -2.8
15 | Cc1ccc(C(CNCc2cnn(C(C)C)c2)N2CCOCC2)s1 (stereo unspecified) | -3.15 | -2.7 | -0.219 | -2.96 | -0.391 | -2.5 | 11.1 | -8.39 | 4.95 | 1.22 | -6.03
16 | CS(=O)(=O)Cc1ccc(CNC(=O)c2cccnc2O)cc1 | -1.42 | 13.9 | 8.18 | 5.03 | -5.64 | 1.94 | 22.3 | 17.9 | 3.12 | 7.59 | -7.98
17 | COC(=O)C(NC(=O)c1ccco1)c1cc(F)ccc1F (stereo unspecified) | -3.29 | 5.2 | 19.7 | 11.4 | 6.93 | -0.712 | 9.46 | -16.9 | 1.94 | 14.6 | -8.66
18 | Cc1nnc(SCC(=O)N2CCC3(CC2)c2ccccc2CC3O)o1 (stereo unspecified) | -5.99 | 13 | -6.65 | 21.9 | 6.79 | 0 | 7.49 | -5.03 | 3.23 | 16.1 | -7.51
19 | O=C(Cc1ccc2c(c1)CCCC2)NCCc1ccccn1 | -2.72 | -7.89 | -4.68 | -1.25 | 0.0934 | 1.44 | 16.2 | 12.1 | 7.39 | 23.5 | -7.01
20 | COc1ccc2c(c1)C1(CCN(Cc3ccoc3)CC1)N(C)CC2 | -1.9 | 5.2 | 2.57 | 3.45 | -0.0986 | -7.1 | 20 | -0.746 | -1.06 | 8.97 | -9.11
21 | CN(Cc1ccc(Cl)s1)C(=O)c1cccc(OCC(N)=O)c1 | 1.02 | 5.41 | 0.84 | -1.09 | -3.09 | 0.952 | 11.2 | 15.1 | 4.76 | 14.6 | -3.46
